Compound activity from PubChem.
Shown are actives, neighbours in structure and some others; about 2.6% of the full set was active somewhere.
Shn3 3UTR inh: reduces Shn3 3'UTR luciferase signal in osteoblasts. Clone20 osteoblast Shn3 3'UTR firefly luciferase, 24 h. inhibition, % at 12.5 µM. 0.52% of 360,000 active;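 active = mean inhibition of at least 75% with every replicate also reaching 75%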;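 note: 0% = median of neutral control wells and 100% = pilot-screen positive control compound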
CF NFkB inh: blocks PAF-induced NF-kB reporter in cystic fibrosis cells. KKLEB NF-kB-GFP reporter, GFP fluorescence overnight. inhibition, % at 5 µM. 0.86% of 360,000 active. AID 588850;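 active = at least 50% inhibition at 5 µM, scaled per plate between neutral and stimulator controls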;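 note: PAF is a Pseudomonas aeruginosa culture filtrate used as stimulus; plate controls were PAF-stimulated DMSO wells for no effect and unstimulated DMSO wells for full effect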
KKLEB tox: reduces viability of KKLEB cystic fibrosis airway cells | activity change (cytotoxicity), % at 5 µM | 0.36% of 360,000 active | KKLEB CF airway cells viability, ATPlite luminescence, overnight; active compounds read low; cells stimulated with P. aeruginosa culture filtrate;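 active = corrected activity change at or below -50% at 5 µM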
Peg3 promoter: Peg3 promoter activity inhibition; inhibition, % at 20 µM; AID 588405; 1.7% of 360,000 active; HeLa PEG-Prom luciferase reporter, luminescence, overnight;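 active = inhibition of at least 50% at 20 µM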
HIF-2a inh: blocks HIF-2a reporter activity | 786-0 RCC cells HIF-2a reporter, luciferase luminescence, overnight | inhibition, % at 18.8 µM | 0.72% of 360,000 active;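 active = inhibition of the luminescence signal of 40% or more relative to plate controls, in a single-dose primary screen at 18.75 µM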
* marks the source's active call; other numbers are inactive results; . = no result given.

SMILES | Shn3 3UTR inh | CF NFkB inh | KKLEB tox | Peg3 promoter | HIF-2a inh
CC(C)c1ccc2c(c1)CCC1C(C)(CN)CCCC21C (stereo not drawn) | 29.1 | 12.8 | -12.8 | 108.6* | -1.9
O=C1N(c2ccccc2C(F)(F)F)O[C@]1(c1ccccc1)C1CCCC1 | -2.6 | 46.6 | 0.6 | 77.5* | 5.5
CC(C)(C)NC(=O)C(C1CC1)n1c(=O)c(-c2ccco2)nc2ccccc21 (stereo not drawn) | . | . | . | . | 3.7
O=C1CC2(CCN(C(=O)c3ccccc3Cl)CC2)Oc2ccccc21 | 18.9 | 26.7 | -8.5 | 19.1 | 25.8
CCC(C)c1ccccc1NC(=O)COc1ccc(-n2cnnn2)cc1 (stereo not drawn) | -9.6 | -22.3 | 1.8 | 0.9 | -1.0
CCn1c(CCl)nc2cc(S(=O)(=O)N3CCOCC3)ccc21 | -1.7 | 8.5 | 1.3 | 71.4* | 12.8
O=C1c2cc(Cl)ccc2-c2c(O)cc(Cl)cc21 | 37.2 | 4.9 | -21.1 | 74.8* | -79.3
COc1ccc2c(c1)[nH]c1c(=O)n(/N=C/c3ccc(OC)c(CN4CCCC4)c3)cnc12 | -9.2 | 1.1 | 5.3 | -23.0 | -29.7
NC(Cc1ccccc1)c1csc(Nc2nncc3ccccc23)n1 (stereo not drawn) | -17.8 | 23.1 | -8.3 | 95.8* | -24.6
CN(C)c1ncc(C2=C(Cl)C(=O)C(N3CCCC3)=C(Cl)C2=O)s1 | -1.6 | 0.1 | 2.3 | 57.1* | 3.7
Cc1ccc(OCC(=O)NNc2c3ccccc3nc3ccccc23)cc1 | 26.4 | -11.9 | -2.6 | 82.7* | -9.8
CC(=O)Nc1sc(C)c(C)c1C(=O)OCC(=O)Nc1ccccc1 | 1.8 | 4.2 | -5.1 | 17.7 | -36.7
CC(=O)Oc1c(C)cc(Cl)cc1C(=O)Nc1ccc([N+](=O)[O-])cc1Cl | 77.6 | 62.6* | -78.1* | -13.4 | -157.4
COc1ccccc1-c1cc(-c2ccccc2)nc(SC(C(N)=O)c2ccccc2)c1C#N (stereo not drawn) | 38.0 | 59.6* | -71.5* | 47.0 | 5.1
FC(F)(F)c1nc2ccccc2nc1N/N=C\c1ccccc1 | -43.4 | -46.4 | 8.6 | -133.0 | -128.7
Cc1cc2cc(CN(CC3CCCO3)C(=S)Nc3ccccc3)c(=O)[nH]c2cc1C (stereo not drawn) | 90.3* | 3.7 | -4.9 | 36.8 | 14.5
OC(CNCc1ccco1)Cn1c2ccc(Br)cc2c2cc(Br)ccc21 (stereo not drawn) | 18.3 | 17.1 | -27.5 | 98.4* | -18.7
Cn1nc(-c2ccc(Cl)cc2)nc2c(=O)n(C)c(=O)nc1-2 | 117.7* | . | . | . | .
CN(CC(=O)Nc1ccc(F)c(F)c1F)C(=O)c1cc(S(=O)(=O)N(C)C)ccc1N1CCCC1 | -6.3 | 16.6 | -23.5 | 17.2 | 13.2
O=C(COC(=O)c1ccccc1)NCc1ccco1 | 1.1 | 8.6 | -93.5* | -7.1 | -2.8
CCOc1ccccc1Nc1nnc(SCc2nnc(-c3cc(OC)c(OC)c(OC)c3)o2)s1 | 24.5 | -4.4 | -1.5 | 65.2* | 2.5
Cn1c(N)c(C(=O)/C=C/c2ccccc2)c(=O)[nH]c1=O | -98.1 | -22.7 | 5.9 | -241.7 | -178.8
Cc1cc(C(=O)NC2CCCC(C)C2C)c2ccccc2n1 (stereo not drawn) | 1.2 | -0.9 | -8.8 | 10.0 | 20.8
COc1ccccc1Cn1c(=O)c2ccccc2n2c(SCc3csc(C)n3)nnc12 | 2.2 | -13.2 | 5.3 | 15.3 | 19.0
CC1CCCCN1Cc1c(O)ccc2c(=O)c(-c3nc4ccccc4s3)c(N)oc12 (stereo not drawn) | 6.8 | -30.0 | 10.5 | -32.1 | -60.9
SMILES | Shn3 3UTR inh | CF NFkB inh | KKLEB tox | Peg3 promoter | HIF-2a inh
CCN(CC)S(=O)(=O)c1ccc(N/N=C(\C)c2ccc(OC)cc2O)nc1 | 91.2* | -5.0 | -0.5 | 37.5 | 6.3
O=S(=O)(Nc1ccccc1)c1ccc(-c2cnc(C3CC3)o2)cc1 | 9.6 | 21.9 | -6.2 | 16.9 | 3.4
CCOCCCNC(=O)/C(C#N)=C/c1ccc([N+](=O)[O-])o1 | 97.7* | -6.2 | 9.0 | 101.0* | 34.0
CNC(=O)c1ccsc1NC(=O)c1ccc(S(=O)(=O)N2CCCc3ccccc32)cc1 | 54.9 | 33.8 | -3.2 | 54.6* | 20.8
COc1ccc(/C=N/Nc2nc(N3CCCCC3)nc(N3CCCCC3)n2)cc1[N+](=O)[O-] | 5.7 | -19.3 | 9.6 | 12.6 | -2.3
CC[C@@]1(c2ccccc2OC)ON(c2ccccc2C(F)(F)F)C1=O | -5.3 | 59.1* | 4.2 | 80.7* | 14.0
COc1ccc2nc(NN=C(C)c3ccccn3)cc(C)c2c1 | 86.3* | 22.1 | -19.9 | -22.4 | -358.8
O=C(CSc1nc(C2CC2)nc2ccccc12)Nc1ccccc1N1CCOCC1 | 13.9 | 35.0 | -20.5 | 39.0 | 35.7
Cn1c(SCc2cccc([N+](=O)[O-])c2)nc2c(c1=O)SCC2 | 45.5 | -4.3 | 12.3 | 31.0 | 24.7
CC(=O)CSc1nnc(-c2ccc(S(=O)(=O)N3CCC(C)CC3)cc2)o1 | 1.4 | -3.9 | -1.9 | 0.8 | 4.6
NC1=NC[C@H](c2ccccc2)N1CCCCC1CCCCC1 | 82.4 | 4.6 | -25.8 | 99.8* | 6.8
COc1ccccc1C1CCN(Cc2ccc(Cl)c(Cl)c2)CC1 | 7.1 | -6.1 | -7.5 | 5.0 | 20.3
C[C@H]1CN([C@@H](C)CO)C(=O)CCCn2nncc2CO[C@H]1CN(C)S(C)(=O)=O | 3.4 | 4.1 | 4.2 | -2.6 | 0.7
COc1ccccc1Nc1nnc(SCc2nnc(-c3cc(OC)c(OC)c(OC)c3)o2)s1 | -3.9 | -2.7 | -0.2 | 30.1 | 1.7
CCOC(=O)C(C(=O)N(C)Cc1ccccc1)C1CCCCC1 (stereo not drawn) | 7.2 | 16.8 | -7.2 | 17.2 | 19.0
[O-][N+]1=c2ccc(Nc3ccccc3)cc2=NC12CCCCC2 | -7.3 | 84.7* | -45.0 | 104.4* | -16.9
NC(CCc1ccccc1)c1csc(Nc2cnccn2)n1 (stereo not drawn) | 0.9 | -7.0 | -1.0 | 44.5 | 4.2
Cc1cc(NC2CCCCC2)nc(NCc2ccccc2)n1 | 78.0 | 8.7 | -8.9 | 65.5* | 5.3
COc1cccc(NC(=O)COC(=O)c2c3c(nc4ccccc24)CCC(C)C3)c1 (stereo not drawn) | 50.9 | -7.6 | 0.5 | 71.1* | -52.3
CC(=O)NS(=O)(=O)c1ccc(NC(=O)c2cccc(S(=O)(=O)N3CCc4ccccc43)c2)cc1 | 2.8 | 0.0 | 0.7 | 4.9 | 17.4
Cc1ccc(/C=C/C(=O)N2CC(C)CC(C)C2)o1 (stereo not drawn) | 26.9 | 11.1 | 6.2 | 75.7* | 39.0
